Screens as filed in PubChem.
Pf Dd2 inh: qHTS Primary assay for Inhibitors of Plasmodium falciparum Dd2 growth in vitro; Potency, µM (titrated, usually from 28.9 µM), hits mostly inhibitors; 120,000 compounds, 4.3% hits; P. falciparum Dd2 growth, SYBR Green, 72 h; active means well fitted inhibition curve with a large enough effect; further: nearly all actives have a fitted effect of over 65% in size
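Readout: SYBR Green fluorescence, 485 nm excitation, 535 nm emission, after ~16 h lysis at 37C. Before that, Dd2-infected red cells (2.5% hematocrit) grew 72 h with compound, 29 uM top final concentration.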
Hits are given with their value; n = inactive; [ ] = another dose, or the depositor's remark. The sample as a whole holds a higher share of hits than the screen did.

SMILES	Pf Dd2 inh
Cn1nc(C(=O)Nc2ccc(F)c(Cl)c2)c2c1-c1ccccc1S(=O)(=O)C2	8.91µM
COc1ccc(CCN2CCCC(CN(C)C(=O)c3cnn(C(C)C)c3)C2)cc1 (stereo not given)	n
O=C(Cn1cccc1-c1nc(-c2ccccc2)no1)NCc1ccc(Cl)cc1	n
C#C[C@H]1CN2CC[C@H]1C[C@@H]2COC(=O)Nc1ccc(OC(F)(F)F)cc1	11µM
O=C(C1CCN(c2nc(-c3ccccc3)nc3c2CCC3)CC1)N1CCCNCC1	8.91µM
COc1ccc(OCc2nc(C)c(CCO)c(=O)n2CC(=O)Nc2cc(OC)cc(OC)c2)cc1	n
Cc1ccc(-n2c(=O)c3cccnc3n2CC(=O)NCc2ccc(Cl)cc2)cc1	n
CC(=O)Nc1ccc(NC(=O)CCNc2c(-c3ccc(F)cc3)nc3cnccn23)cc1	n
COc1ccc(S(=O)(=O)NC[C@H]2C[C@@H]3CCN2C[C@@H]3CN2CCCCC2)cc1	n
N#Cc1cccc(CN2CCOC[C@H]2c2ncc(-c3ccc(F)cc3)[nH]2)c1	n
CCCNC(=O)Cn1c(C)ccc(NS(=O)(=O)c2ccc(C)cc2)c1=O	n
COc1ccc(-c2cc([C@H]3CN4CC[C@H]3C[C@@H]4CN)nc(C)n2)cc1OC	11.2µM
COc1ccc(CCNC(=O)Cn2ccn3nc4c(c3c2=O)CCCC4)cc1OC	n
COc1ccc(NC(=O)N2CCCN(C)c3ccccc32)c(C)c1	n
O=C(Nc1cccc2ccccc12)O[C@@H]1CO[C@H]2[C@@H]1OC[C@@H]2NS(=O)(=O)c1cccs1	n
CCc1ccc(NC(=O)C2CCC(CNS(=O)(=O)c3ccc4c(c3)CC(C)N4C(C)=O)CC2)cc1 (stereo not given)	10µM
Cc1cc(C)cc(NC(=O)CSc2nc3c([nH]c4ccccc43)c(=O)n2-c2ccc(F)cc2)c1	10µM
CN(Cc1ccccc1)C(=O)C[C@@H]1O[C@H](CNC(=O)c2ccc(F)c(Cl)c2)[C@@H](O)[C@H]1O	n
CCOC(=O)c1c(C)[nH]c(C)c1S(=O)(=O)NCC(=O)N1CCN(c2ccccc2F)CC1	n
COC[C@@H]1CN(c2cnccn2)C[C@H]1C(=O)NCc1ccccc1F	n
Cc1ccc(-c2noc([C@@H]3Cc4nc[nH]c4CN3C(=O)COCC(=O)O)n2)cc1	n
Cc1nc(-c2ccccc2Br)cc([C@H]2CN3CC[C@H]2C[C@@H]3CNC(=O)c2ccc(C(C)(C)C)cc2)n1	3.16µM
COc1ccc(-c2nnc3n2CCN(C(=O)c2ccccc2F)C3)cc1	n
COc1ccc(C(=O)N2CCC(CO)(CN3CCCC3)CC2)cc1C	n
CC(C)NC(=O)NC[C@H]1C[C@@H]2CCN1C[C@@H]2CN(C)Cc1ccccc1	n
SMILES	Pf Dd2 inh
COC(=O)c1cnc2c(c1)n(CCCn1cnnn1)c(=O)n2C1CCCCC1	n
c1cnc2nc(-c3ccsc3)[nH]c2c1	n
COc1ccc(-n2ncc(C(=O)N3CCN(c4ncccn4)CC3)c2C2CCN(C(=O)OC(C)(C)C)CC2)cc1	n
COc1ccc(N2CCC(N3CCC4(CC(=O)NC4=O)C3)CC2)cc1 (stereo not given)	n
CCOc1ccc(Cl)cc1CN(C)c1cc(C2CC(O)C2)nc(N)n1 (stereo not given)	11µM
O=C(c1ccn[nH]1)N1C[C@@H](COCC2CC2)[C@H](c2ccccn2)C1	n
CCOc1ccc(CN(CCc2ccc3c(c2)OCO3)Cc2ccc(CC)cc2)cc1	n
O=C(NCc1cn[nH]c1-c1cccs1)c1cn(CCC2CCCCN2)nn1 (stereo not given)	n
CC(C)[C@@H]1CN(C(=O)CCCS(N)(=O)=O)C[C@H]1C(=O)O	n
Cc1cccc(OCC(=O)N(Cc2ccc(C(C)(C)C)cc2)Cc2ccco2)c1	11.2µM
COc1cc(NC(=O)c2nn(C)c3c2CS(=O)(=O)c2ccccc2-3)cc(OC)c1	n
C#CCNC(=O)C1CCN(C(=O)C2CN(c3ccc(OC)cc3)C(=O)N2)C1 (stereo not given)	n
Cn1nccc1C(=O)N1CC(c2ncc3c(-c4ccc(F)cc4)nccn23)C1	n
O=C(NCCN1CCOC1=O)c1cn(Cc2ccccc2C(F)(F)F)nn1	n
O=C(C1CCCN1c1nc2ncccc2o1)N1CCN(c2ncccn2)CC1 (stereo not given)	n
NC1CCC(n2cc(C(=O)NCc3cc(-c4cccnc4)no3)nn2)CC1 (stereo not given)	n
CCc1cccc(NS(=O)(=O)c2ccc3c(c2)CC(C)N3C(=O)C2CC2)c1 (stereo not given)	n
Cc1ccccc1N1CCN(C2CCCN(C(=O)c3ccc(-c4ccco4)cc3)C2)CC1 (stereo not given)	n
C=CCCC(CN1CCSCC1)Oc1ncc(CC)cn1 (stereo not given)	n
CN(C)c1cc(=O)c2ccnc(-c3ccc(N4CCOCC4)cc3)c2o1	n
COc1ccc(C)cc1NC(=O)c1ccc2c(Cl)c3c(nc2c1)CCC3	n
COc1ccc(-c2oc3ncn4nc(-c5cccc(C)c5)nc4c3c2-c2ccc(OC)cc2)cc1	n
C=CCNC(=O)[C@@H]1C[C@@H](O)CN1C1CCN(C(=O)c2cccc(OC)c2)CC1	n
COc1ccc(OC)c(C2Nc3c(C)cc(C)cc3-c3cc(C)nn32)c1 (stereo not given)	0.25µM
OC1(c2csc(CN3CCN(c4ccccn4)CC3)n2)CCN(CC2CCCCC2)CC1	n
SMILES	Pf Dd2 inh
Cc1ccccc1-n1c(/C=C/c2c(C)n(C)c3ccccc23)nc2ccccc2c1=O	2.8µM
O=C(C[C@@H]1CCNC[C@@H]1Cc1cc(COc2ccccc2)on1)Nc1ccccc1	n
O[C@H]1[C@H](NCC2CCCC2)[C@@H](c2ccccc2)C[C@H]1O	1.78µM
CCOc1ccc(-c2nc(SCC(=O)Nc3ccc4c(c3)OCCO4)c(-c3ccc(F)cc3)[nH]2)cc1	n
CC1=C[C@@H](CNS(=O)(=O)c2ccccc2)[C@H](C(C)C)C[C@H]1CC(=O)NCCN(C)C	n
CCOC(=O)c1ccccc1NC(=O)c1cnn(-c2ccc(OC)cc2)c1C1CCN(C(=O)OC(C)(C)C)CC1	n
Cn1nc(C(=O)N2CCN(c3ccccc3F)CC2)c2c1-c1ccccc1SC2	n
O=C(NCc1c[nH]c2ncccc12)c1cccc2[nH]ccc12	n
COc1ccc(CN2C(=O)COC[C@H]2C(=O)NCc2cccc(OC)c2OC)cc1	n
O=C(c1cccc(Cl)c1)N1CCC2(CC1)OCC(C(=O)N1CCCC1)N2C(=O)c1cccc(F)c1 (stereo not given)	n
COc1ccc(CN2Cc3[nH]cnc3C[C@H]2c2nc(-c3ccc(C)cc3)no2)cc1	22.4µM
COc1cc(OC)cc(C(=O)Nc2ccc3nc4c(c(Nc5ccc(OC)c(OC)c5)c3c2)CCCC4)c1	n
Cn1cnnc1CC1CCNCC1	n
COc1ccc(CN2Cc3[nH]cnc3C[C@H]2c2nc(-c3ccccn3)no2)cc1	n
C=CCNC(=O)N[C@H]1[C@H](O)[C@@H](N2CCCC2)[C@@H]2OC[C@H]1O2	n
O=C1COc2ccc(-c3ccncc3)nc2CN1Cc1ccc(F)cc1	n
CC(=O)N1CC2(Cc3ccccc31)CN(C(=O)c1ccc(Cl)nc1)C2	n
CC1CN(C(=O)N2CCC(C(=O)NCCC3=CCCCC3)CC2)c2cc(Cl)ccc2O1 (stereo not given)	n[5.79 µM]
Cc1nc(-c2ccccc2)cc([C@H]2CN3CC[C@H]2C[C@@H]3CN(Cc2ccco2)Cc2ccco2)n1	1.12µM
